Experimental findings from PubChem BioAssay (NCI) are described below.

Some test systems named below: HCT-15 colon; HT29 colon; SNB-19 CNS; U251 CNS; PC-3 prostate; SK-MEL-5 melanoma; UACC-62 melanoma; LOX IMVI melanoma; SK-MEL-28 melanoma; SK-MEL-2 melanoma; SN12C renal; UO-31 renal; TK-10 renal; ACHN renal; CAKI-1 renal; A498 renal; CCRF-CEM leukemia; MOLT-4 leukemia; EKVX NSCLC.
Common to all, as to experiment: NCI-60 one-dose screen, 48 h (100 = growth as untreated, 0 = no growth, -100 = all killed)
Common to all, as to conditions: 10 µM unless noted

About 83,000 compounds went through this panel and 20% of them were active in at least one assay; those are over-represented in the sample as a whole.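 Growth was measured after 48 h exposure to one concentration of compound in 96-well plates. Values under 10 count as active.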 Values without a mark were called inactive. The source made the active and inactive calls.

With `COc1ccc(C(=O)/C=C/c2cc3c(c(OC)c2)OCC(=O)N3)cc1`, the growth in the experiment on HCT-15 colon was 33.4%; with HT29 colon it was 19.2%; with SNB-19 CNS, 76.1%; with U251 CNS it was 67.6%; with PC-3 prostate, 49.6%; with SK-MEL-5 melanoma it was 84.2%. Also, the growth with UACC-62 melanoma is 85.3%; with LOX IMVI melanoma, 40.1%; with SK-MEL-28 melanoma, 73.1%; in the experiment with SK-MEL-2 melanoma, 110%; in the experiment on SN12C renal it was 48.7%; with UO-31 renal, 62.2%. The growth was 116% in the experiment with TK-10 renal; 46.3% with ACHN renal; 20.8% in the experiment on CAKI-1 renal; 94.3% in the experiment on A498 renal; 7.77% (active) in the experiment with CCRF-CEM leukemia; 6.17% (active) with MOLT-4 leukemia.

Turning to `N=C(N)c1ccc(-c2ccc(-c3ccc(Cl)cn3)s2)cc1`, the growth is -46% (active) in the experiment on HCT-15 colon; 0.247% (active) in the experiment on HT29 colon; 65.7% with SNB-19 CNS; -24.7% (active) with U251 CNS; 56.3% in the experiment on PC-3 prostate; 70.5% with SK-MEL-5 melanoma. For the same compound, the growth in the experiment with UACC-62 melanoma was 89.7%; in the experiment on LOX IMVI melanoma, -82.1% (active); in the experiment on SK-MEL-28 melanoma, 76.4%; in the experiment on SK-MEL-2 melanoma it was 99.8%; in the experiment on EKVX NSCLC it was 65.8%; in the experiment on SN12C renal it was 10.2%. Further, the growth is 57.6% with UO-31 renal; 91.9% in the experiment with TK-10 renal; 12% in the experiment with ACHN renal; 63.2% in the experiment on CAKI-1 renal; 3.3% (active) with CCRF-CEM leukemia; 4.73% (active) with MOLT-4 leukemia.

As to `NS(=O)(=O)c1cnccc1-n1ccc(=O)c(S(N)(=O)=O)c1`, the growth was 90.8% in the experiment on HCT-15 colon; 105% in the experiment on HT29 colon; 88.1% in the experiment on SNB-19 CNS; 96.6% in the experiment on U251 CNS; 86.5% with PC-3 prostate; 103% in the experiment with SK-MEL-5 melanoma. In addition, the growth in the experiment on UACC-62 melanoma was 96.9%; with LOX IMVI melanoma it was 97.1%; in the experiment with SK-MEL-28 melanoma, 92.5%; in the experiment with SK-MEL-2 melanoma, 81.1%; in the experiment with EKVX NSCLC, 90.3%; in the experiment with SN12C renal it was 92.6%. Also, the growth is 68.6% in the experiment with UO-31 renal; 83.8% in the experiment on TK-10 renal; 93.6% with ACHN renal; 85.4% with A498 renal; 88.5% with CCRF-CEM leukemia; 76.9% in the experiment with MOLT-4 leukemia.

For `CCN(CC)CCCNC(=O)c1ccc(N)cc1`, the growth in the experiment with HCT-15 colon is 101%; in the experiment with HT29 colon, 100%; in the experiment on SNB-19 CNS it was 102%; with U251 CNS, 101%; in the experiment on PC-3 prostate, 101%; in the experiment with SK-MEL-5 melanoma, 97.7%. In addition, the growth is 105% in the experiment with UACC-62 melanoma; 103% with LOX IMVI melanoma; 96.8% with SK-MEL-28 melanoma; 99% in the experiment with SK-MEL-2 melanoma; 104% in the experiment on EKVX NSCLC; 103% in the experiment on SN12C renal. Moreover, the growth with UO-31 renal is 78.8%; with TK-10 renal, 97.8%; in the experiment with ACHN renal, 97.3%; with CAKI-1 renal, 107%; in the experiment with A498 renal, 66.3%; in the experiment on CCRF-CEM leukemia, -34.9% (active). In the experiment with MOLT-4 leukemia, the growth was 85.3%.

`Cc1cc(=O)c2cc3nc(-c4cccnc4)oc3c(Br)c2o1`: the growth is 106% with HCT-15 colon; 103% in the experiment with HT29 colon; 131% in the experiment with SNB-19 CNS; 97.8% in the experiment on U251 CNS; 99.6% with PC-3 prostate; 105% in the experiment on SK-MEL-5 melanoma. Moreover, the growth in the experiment on UACC-62 melanoma is 104%; in the experiment with LOX IMVI melanoma, 98%; in the experiment on SK-MEL-28 melanoma it was 119%; with SK-MEL-2 melanoma, 131%; in the experiment with EKVX NSCLC, 98.9%; in the experiment on SN12C renal, 110%. Further, the growth was 106% in the experiment with UO-31 renal; 153% with TK-10 renal; 110% in the experiment on ACHN renal; 103% in the experiment on A498 renal; 94.1% in the experiment with CCRF-CEM leukemia; 89.7% in the experiment on MOLT-4 leukemia.

On to `O=C(CC1Sc2ccccc2NC1=O)NNc1ccc(F)cc1` (stereo unspecified), for which the growth in the experiment on HCT-15 colon was 60.5%; with HT29 colon, 98.5%; in the experiment with SNB-19 CNS, 84.5%; in the experiment with U251 CNS it was 85.2%; in the experiment with PC-3 prostate, 52.5%; in the experiment on SK-MEL-5 melanoma, 106%. The growth is 40% in the experiment with UACC-62 melanoma; 18.5% in the experiment with LOX IMVI melanoma; 123% in the experiment on SK-MEL-28 melanoma; 75.9% with EKVX NSCLC; 89.5% in the experiment with SN12C renal; 48.4% in the experiment with UO-31 renal. For the same compound, the growth was 121% in the experiment with TK-10 renal; 56.4% in the experiment on ACHN renal; 69% in the experiment with CAKI-1 renal; 91.7% in the experiment on A498 renal; 7.39% (active) in the experiment on CCRF-CEM leukemia; 45.8% in the experiment on MOLT-4 leukemia.

Turning to `Clc1ccc(/C=N\N=c2\scc(-c3ccc(Cl)cc3)n2/N=C/c2ccc(Cl)cc2)cc1`, the growth in the experiment with HCT-15 colon was 111%; in the experiment with HT29 colon, 76.5%; with SNB-19 CNS, 90%; in the experiment with U251 CNS, 97.6%; in the experiment on PC-3 prostate, 102%; in the experiment with SK-MEL-5 melanoma, 106%. For the same compound, the growth in the experiment with UACC-62 melanoma was 98.7%; with LOX IMVI melanoma, 109%; in the experiment with SK-MEL-28 melanoma it was 106%; in the experiment on SK-MEL-2 melanoma, 91.4%; in the experiment with EKVX NSCLC, 109%; with SN12C renal, 102%. In addition, the growth with UO-31 renal is 95.7%; with TK-10 renal, 92.5%; in the experiment on ACHN renal, 106%; in the experiment on CAKI-1 renal, 107%; with A498 renal, 92.1%; in the experiment with CCRF-CEM leukemia, 97%. Moreover, in the experiment on MOLT-4 leukemia, the growth was 91.7%.

`COc1cc(C2CC(=O)Nc3n[nH]c(-c4ccccc4)c32)cc(OC)c1OC` (stereo unspecified): the growth was 68.4% in the experiment on HCT-15 colon; 47.1% in the experiment with HT29 colon; 75.4% in the experiment with SNB-19 CNS; 62.9% with U251 CNS; 59.3% in the experiment on PC-3 prostate; 68% with SK-MEL-5 melanoma. The growth with UACC-62 melanoma is 38%; with LOX IMVI melanoma, 70.3%; in the experiment on SK-MEL-28 melanoma, 66.5%; in the experiment with SK-MEL-2 melanoma it was 59.8%; in the experiment on EKVX NSCLC it was 78.2%; in the experiment with SN12C renal, 84.2%. For the same compound, the growth is 87.1% in the experiment on UO-31 renal; 97.7% in the experiment on TK-10 renal; 104% in the experiment with ACHN renal; 92% with CAKI-1 renal; 70.2% in the experiment with CCRF-CEM leukemia; 54% in the experiment on MOLT-4 leukemia.
